# Measurements published in the supplement of paper PMC10849652.
# Targets with a hit are over-represented here; the source holds about 7,900 in all. About 0.6% of all pairs of compound and target were hits. A number with no mark means an inactive call.
# Assays:
# Experiment in all cases: log2 fold change, soluble protein after heating vs DMSO (PISA); higher = thermal stabilisation; K562 cells, 10 uM, 30 min; active = over 0.2 and 3.5 SD of the protein, either way, in both replicates (recomputed)
# [1] = compound: CC[C@@H]1C(=O)N(C)c2cnc(Nc3ccc(C(=O)NC4CCN(C)CC4)cc3OC)nc2N1C1CCCC1
# Procedure, shortened: (§1)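 Values are thermal stability changes relative to control samples and are taken from duplicates. They are stated as log2 fold changes. Before quantification by TMTpro 16plex LC-MS/MS with equalised channel sums, K562 cells at 2×10^6 cells/mL were treated with 10 μM compound for 30 min, heated in aliquots for 3 min across 48°C-58°C, pooled, extracted in PBS with 0.5% NP-40 at 4°C, and centrifuged at 21,000xg for 90 min to give the soluble supernatant.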
# volasertib = compound: CC[C@@H]1C(=O)N(C)c2cnc(Nc3ccc(C(=O)N[C@H]4CC[C@H](N5CCN(CC6CC6)CC5)CC4)cc3OC)nc2N1C(C)C [volasertib]
# Procedure, shortened: as §1
# [2] = compound: CC[C@H](C)N1C=C(C2=C(C=C(C=C21)C3=CN=C(C=C3)N4CCNCC4)C(=O)NCC5=C(C=C(NC5=O)C)C)C
# Procedure, shortened: as §1
# epoxomicin = compound: CC[C@H](C)[C@@H](C(=O)N[C@@H]([C@@H](C)O)C(=O)N[C@@H](CC(C)C)C(=O)[C@]1(CO1)C)NC(=O)[C@H]([C@@H](C)CC)N(C)C(=O)C [epoxomicin]
# Procedure, shortened: as §1
# [3] = compound: CCn1c(C(=O)N(C2CC2)C2CC2)cc2c3c(ncn3C)c(Nc3cc(C)n(C)n3)nc21
# Procedure, shortened: as §1
# [4] = compound: CCn1cc(-c2ccnc3[nH]c(-c4cccc(CN(C)C)c4)cc23)c(-c2ccc(NC(=O)N(C)C)cc2)n1
# Procedure, shortened: as §1
# [5] = compound: CN(C)CC(=O)Nc1ccc2[nH]c(=O)c3ccccc3c2c1
# Procedure, shortened: as §1
# rosiglitazone = compound: CN(CCOC1=CC=C(C=C1)C[C@H]2C(=O)NC(=O)S2)C3=CC=CC=N3 (racemic) [rosiglitazone]
# Procedure, shortened: as §1
# [6] = compound: CN1C2=C(C3=C1C(=O)N(N=C3)CC4=CC(=CC=C4)N)SC(=C2)S(=O)C
# Procedure, shortened: as §1
# [7] = compound: CN1CCC(CNc2ccc3ncc(-c4cccc(OC(F)(F)F)c4)n3n2)CC1
# Procedure, shortened: as §1
# saracatinib = compound: CN1CCN(CCOc2cc(OC3CCOCC3)c3c(Nc4c(Cl)ccc5c4OCO5)ncnc3c2)CC1 [saracatinib]
# Procedure, shortened: as §1
# sotrastaurin = compound: CN1CCN(c2nc(C3=C(c4c[nH]c5ccccc45)C(=O)NC3=O)c3ccccc3n2)CC1 [sotrastaurin]
# Procedure, shortened: as §1
# alvocidib = compound: CN1CC[C@H](c2c(O)cc(O)c3c(=O)cc(-c4ccccc4Cl)oc23)[C@H](O)C1 [alvocidib]
# Procedure, shortened: as §1
# Tubastatin A = compound: CN1CCc2c(c3ccccc3n2Cc2ccc(C(=O)NO)cc2)C1 [Tubastatin A]
# Procedure, shortened: as §1
# [8] = compound: CNC(=O)C1=CC=CC=C1NC2=NC(=NC=C2Cl)NC3=C(C=C(C=C3)N4CCOCC4)OC
# Procedure, shortened: as §1
# defactinib = compound: CNC(=O)c1ccc(Nc2ncc(C(F)(F)F)c(NCc3nccnc3N(C)S(C)(=O)=O)n2)cc1 [defactinib]
# Procedure, shortened: as §1
# rucaparib = compound: CNCc1ccc(-c2[nH]c3cc(F)cc4c3c2CCNC4=O)cc1 [rucaparib]
# Procedure, shortened: as §1
# [9] = compound: CNc1nc(-c2ccc3c(N)n[nH]c3c2)cc(N2C[C@@H](C(=O)NC3CCCCC3)CC[C@H]2C)n1
# Procedure, shortened: as §1
# encorafenib = compound: COC(=O)N[C@@H](C)CNc1nccc(-c2cn(C(C)C)nc2-c2cc(Cl)cc(NS(C)(=O)=O)c2F)n1 [encorafenib]
# Procedure, shortened: as §1
# [10] = compound: COC(=O)[C@H](CCSC)NC(=O)C1=C(C=C(C=C1)NC[C@H](CS)N)C2=CC=CC=C2
# Procedure, shortened: as §1
# UniProt Q96JI7, sequence (Q96JI7 whole entry, looked up): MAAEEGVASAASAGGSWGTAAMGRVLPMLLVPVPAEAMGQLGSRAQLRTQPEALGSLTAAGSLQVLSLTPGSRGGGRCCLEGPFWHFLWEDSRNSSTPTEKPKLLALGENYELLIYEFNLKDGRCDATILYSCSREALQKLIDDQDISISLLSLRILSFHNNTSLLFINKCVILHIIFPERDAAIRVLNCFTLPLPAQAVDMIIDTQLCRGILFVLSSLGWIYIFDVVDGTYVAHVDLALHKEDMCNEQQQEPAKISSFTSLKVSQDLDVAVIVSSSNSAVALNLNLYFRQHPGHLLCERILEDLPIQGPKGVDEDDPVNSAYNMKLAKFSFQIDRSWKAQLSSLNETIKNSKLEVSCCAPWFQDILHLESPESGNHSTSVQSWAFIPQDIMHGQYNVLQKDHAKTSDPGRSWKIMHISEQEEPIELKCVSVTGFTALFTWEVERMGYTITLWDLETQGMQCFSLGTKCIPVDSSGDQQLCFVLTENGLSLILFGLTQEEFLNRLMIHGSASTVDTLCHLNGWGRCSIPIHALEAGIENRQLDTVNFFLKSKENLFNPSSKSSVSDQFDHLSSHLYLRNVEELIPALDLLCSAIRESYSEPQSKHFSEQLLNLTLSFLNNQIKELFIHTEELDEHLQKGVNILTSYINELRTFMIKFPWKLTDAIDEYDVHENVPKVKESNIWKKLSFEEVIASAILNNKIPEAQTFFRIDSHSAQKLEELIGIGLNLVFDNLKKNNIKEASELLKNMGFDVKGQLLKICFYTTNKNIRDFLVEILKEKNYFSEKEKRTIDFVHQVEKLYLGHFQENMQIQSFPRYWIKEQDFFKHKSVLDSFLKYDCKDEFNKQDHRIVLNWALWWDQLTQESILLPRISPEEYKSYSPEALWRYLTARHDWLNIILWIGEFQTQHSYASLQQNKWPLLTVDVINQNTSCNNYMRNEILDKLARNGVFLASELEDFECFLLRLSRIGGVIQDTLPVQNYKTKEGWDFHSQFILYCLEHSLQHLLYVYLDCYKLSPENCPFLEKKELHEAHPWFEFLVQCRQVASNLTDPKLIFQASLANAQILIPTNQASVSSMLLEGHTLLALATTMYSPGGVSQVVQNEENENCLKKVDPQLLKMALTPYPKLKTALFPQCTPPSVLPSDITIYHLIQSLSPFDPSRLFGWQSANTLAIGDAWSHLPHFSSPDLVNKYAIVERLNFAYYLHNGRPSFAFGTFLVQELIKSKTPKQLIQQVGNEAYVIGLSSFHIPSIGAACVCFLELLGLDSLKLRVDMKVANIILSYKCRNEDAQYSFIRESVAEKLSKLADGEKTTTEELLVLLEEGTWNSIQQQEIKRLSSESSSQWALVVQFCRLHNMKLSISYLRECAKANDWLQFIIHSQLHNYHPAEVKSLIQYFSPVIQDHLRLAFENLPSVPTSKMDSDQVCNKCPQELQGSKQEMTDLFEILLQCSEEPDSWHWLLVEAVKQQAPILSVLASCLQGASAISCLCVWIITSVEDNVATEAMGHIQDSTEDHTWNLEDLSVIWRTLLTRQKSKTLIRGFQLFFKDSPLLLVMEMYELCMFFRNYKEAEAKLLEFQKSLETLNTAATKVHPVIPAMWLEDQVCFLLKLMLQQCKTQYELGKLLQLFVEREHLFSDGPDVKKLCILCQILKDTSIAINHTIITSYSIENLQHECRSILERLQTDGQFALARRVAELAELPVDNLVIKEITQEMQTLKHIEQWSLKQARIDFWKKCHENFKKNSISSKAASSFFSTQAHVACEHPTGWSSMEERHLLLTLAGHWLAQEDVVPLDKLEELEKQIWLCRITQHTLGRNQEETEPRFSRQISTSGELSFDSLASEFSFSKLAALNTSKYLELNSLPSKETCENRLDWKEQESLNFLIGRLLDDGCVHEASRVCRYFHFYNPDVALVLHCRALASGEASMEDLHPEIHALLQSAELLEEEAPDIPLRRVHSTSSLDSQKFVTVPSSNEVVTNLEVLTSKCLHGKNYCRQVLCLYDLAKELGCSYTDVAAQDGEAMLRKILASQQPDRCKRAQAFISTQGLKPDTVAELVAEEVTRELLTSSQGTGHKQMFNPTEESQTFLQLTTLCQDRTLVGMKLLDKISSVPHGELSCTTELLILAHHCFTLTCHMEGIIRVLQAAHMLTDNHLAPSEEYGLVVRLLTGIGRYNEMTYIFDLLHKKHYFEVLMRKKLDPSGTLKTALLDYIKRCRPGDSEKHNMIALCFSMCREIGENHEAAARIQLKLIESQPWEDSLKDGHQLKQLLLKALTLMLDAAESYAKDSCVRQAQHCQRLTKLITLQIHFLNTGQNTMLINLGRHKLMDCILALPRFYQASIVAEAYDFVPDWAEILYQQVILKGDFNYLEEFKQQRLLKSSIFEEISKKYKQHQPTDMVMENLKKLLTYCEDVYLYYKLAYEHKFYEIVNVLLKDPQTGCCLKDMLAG
# UniProt Q13501, sequence (Q13501 whole entry, looked up): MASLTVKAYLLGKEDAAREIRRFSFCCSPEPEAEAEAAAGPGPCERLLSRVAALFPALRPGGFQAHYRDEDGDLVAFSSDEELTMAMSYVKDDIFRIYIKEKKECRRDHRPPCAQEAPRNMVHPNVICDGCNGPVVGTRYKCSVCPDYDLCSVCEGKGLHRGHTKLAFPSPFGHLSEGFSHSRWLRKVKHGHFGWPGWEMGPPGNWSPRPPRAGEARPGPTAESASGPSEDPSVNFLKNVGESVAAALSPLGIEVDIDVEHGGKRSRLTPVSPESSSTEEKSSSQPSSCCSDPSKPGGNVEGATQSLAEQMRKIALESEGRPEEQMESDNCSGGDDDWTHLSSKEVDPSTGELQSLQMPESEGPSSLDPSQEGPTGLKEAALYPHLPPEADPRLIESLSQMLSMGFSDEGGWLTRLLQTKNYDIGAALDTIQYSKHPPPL
# UniProt O43815, sequence (O43815 whole entry, looked up): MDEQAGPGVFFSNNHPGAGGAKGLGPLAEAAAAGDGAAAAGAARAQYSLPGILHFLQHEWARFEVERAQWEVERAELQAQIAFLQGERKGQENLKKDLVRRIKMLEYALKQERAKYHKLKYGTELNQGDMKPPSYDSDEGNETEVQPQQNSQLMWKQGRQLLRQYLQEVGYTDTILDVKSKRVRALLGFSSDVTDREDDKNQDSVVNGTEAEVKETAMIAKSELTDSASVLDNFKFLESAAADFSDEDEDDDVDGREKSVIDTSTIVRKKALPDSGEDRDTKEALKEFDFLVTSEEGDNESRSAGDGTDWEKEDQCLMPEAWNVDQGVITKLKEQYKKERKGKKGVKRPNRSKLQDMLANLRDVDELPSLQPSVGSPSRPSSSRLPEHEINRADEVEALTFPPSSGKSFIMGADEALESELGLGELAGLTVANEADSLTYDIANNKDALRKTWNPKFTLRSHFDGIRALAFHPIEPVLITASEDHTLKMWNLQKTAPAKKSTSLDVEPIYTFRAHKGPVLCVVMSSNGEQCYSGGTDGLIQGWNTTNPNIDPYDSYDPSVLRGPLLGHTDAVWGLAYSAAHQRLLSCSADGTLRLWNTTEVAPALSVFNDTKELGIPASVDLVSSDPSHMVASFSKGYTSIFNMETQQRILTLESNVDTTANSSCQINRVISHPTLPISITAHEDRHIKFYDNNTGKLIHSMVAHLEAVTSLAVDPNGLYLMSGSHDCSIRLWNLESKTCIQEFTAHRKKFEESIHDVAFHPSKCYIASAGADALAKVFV
# UniProt O95926, sequence (O95926 whole entry, looked up): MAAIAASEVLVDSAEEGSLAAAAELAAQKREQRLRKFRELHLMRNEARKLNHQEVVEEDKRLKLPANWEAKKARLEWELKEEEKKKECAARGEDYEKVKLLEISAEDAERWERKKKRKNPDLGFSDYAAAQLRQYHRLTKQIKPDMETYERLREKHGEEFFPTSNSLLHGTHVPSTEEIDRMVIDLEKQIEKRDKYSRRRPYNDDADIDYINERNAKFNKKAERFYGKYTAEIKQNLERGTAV
# UniProt P56962, sequence (P56962 whole entry, looked up): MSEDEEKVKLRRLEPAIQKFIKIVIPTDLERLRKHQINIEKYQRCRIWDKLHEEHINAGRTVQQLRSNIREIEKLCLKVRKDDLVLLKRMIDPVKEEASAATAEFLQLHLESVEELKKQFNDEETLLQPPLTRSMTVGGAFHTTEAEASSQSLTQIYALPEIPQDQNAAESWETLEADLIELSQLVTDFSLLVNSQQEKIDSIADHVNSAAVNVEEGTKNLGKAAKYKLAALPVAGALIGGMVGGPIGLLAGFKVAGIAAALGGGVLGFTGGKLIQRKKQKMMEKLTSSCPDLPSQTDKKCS
# UniProt Q969X1, sequence (Q969X1 whole entry, looked up): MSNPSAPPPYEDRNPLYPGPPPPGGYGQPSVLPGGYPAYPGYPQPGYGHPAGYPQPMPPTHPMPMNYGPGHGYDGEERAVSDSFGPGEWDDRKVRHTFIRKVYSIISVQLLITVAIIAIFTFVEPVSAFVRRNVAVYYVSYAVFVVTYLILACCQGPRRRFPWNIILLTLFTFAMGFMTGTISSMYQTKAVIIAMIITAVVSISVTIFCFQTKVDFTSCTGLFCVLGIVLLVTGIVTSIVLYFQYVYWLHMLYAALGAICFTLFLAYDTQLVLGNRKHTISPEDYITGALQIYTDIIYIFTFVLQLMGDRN
# UniProt Q01130, sequence (Q01130 whole entry, looked up): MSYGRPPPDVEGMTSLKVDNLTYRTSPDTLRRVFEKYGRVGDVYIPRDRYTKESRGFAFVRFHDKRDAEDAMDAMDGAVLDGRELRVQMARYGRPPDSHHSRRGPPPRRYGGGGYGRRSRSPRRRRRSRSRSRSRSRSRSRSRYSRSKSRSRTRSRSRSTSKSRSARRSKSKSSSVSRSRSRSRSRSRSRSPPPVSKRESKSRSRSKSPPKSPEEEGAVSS
Target,log2 fold change [1],log2 fold change (volasertib),log2 fold change [2],log2 fold change (epoxomicin),log2 fold change [3],log2 fold change [4],log2 fold change [5],log2 fold change (rosiglitazone),log2 fold change [6],log2 fold change [7],log2 fold change (saracatinib),log2 fold change (sotrastaurin),log2 fold change (alvocidib),log2 fold change (Tubastatin A),log2 fold change [8],log2 fold change (defactinib),log2 fold change (rucaparib),log2 fold change [9],log2 fold change (encorafenib),log2 fold change [10]
SYF2 (UniProt O95926),0.196,0.174,-0.096,0.129,-0.01,0.068,-0.044,-0.017,0.039,0.187,-0.028,-0.041,0.383 (active),-0.016,-0.086,0.286,0.029,-0.14,-0.062,0.038
STK11IP (UniProt Q8N1F8),-0.224,-0.517 (active),0.103,0.069,-0.051,-0.006,0.025,0.011,0.026,-0.233,0.001,-0.138,-0.184,0.084,0.097,-0.074,0.1,-0.039,0.265,0.007
SRSF2 (UniProt Q01130),0.087,0.134,-0.027,-0.069,0.047,0.022,-0.082,-0.024,0.045,0.054,-0.008,0.089,0.218,-0.034,-0.1,0.052,0.078,-0.001,-0.013,0.076
STX17 (UniProt P56962),-0.273,-0.357 (active),-0.06,0.062,-0.067,0.011,-0.02,0.089,-0.126,-0.278,-0.038,0,-0.217,0.044,0.021,-0.266,0.152,0.127,0.091,-0.001
SNX2 (UniProt O60749),-0.129,-0.053,0.093,0.026,-0.102,-0.08,0.005,0.054,-0.003,-0.332 (active),0.006,0.002,-0.089,0.004,-0.114,-0.068,-0.004,0.024,0,-0.029
THRAP3 (UniProt Q9Y2W1),0.03,0.098,-0.137,-0.093,-0.013,0.101,-0.026,-0.007,0.025,-0.058,0.035,0.008,0.094,0.048,-0.266,-0.29,-0.002,-0.047,-0.015,0.019
SNW1 (UniProt Q13573),0.094,0.078,-0.052,-0.012,0.03,0.044,-0.027,-0.047,0,0.078,0.01,0.003,0.128,-0.033,0.038,0.131,0.042,-0.082,-0.005,-0.005
TMBIM1 (UniProt Q969X1),0.086,0.002,-0.014,-0.033,0.034,0.044,0.029,-0.013,-0.035,-0.03,-0.147,0.012,0.207,0.002,-0.042,0.043,-0.009,-0.097,-0.223,0.051
SMC5 (UniProt Q8IY18),0.042,0.054,-0.009,0.018,-0.023,-0.025,0.033,0,0.005,0.037,-0.005,-0.075,0,-0.034,0.056,-0.05,0.015,-0.046,-0.045,-0.014
STRN (UniProt O43815),-0.031,-0.031,0.026,0.046,0.007,-0.046,0.02,0.003,-0.031,0.073,0.022,0.026,-0.097,0.013,-0.007,-0.076,-0.007,-0.026,0.017,-0.017
SNX1 (UniProt Q13596),-0.135,-0.113,0.096,0.037,-0.096,-0.107,0.003,0.079,-0.029,-0.605 (active),0.006,-0.006,-0.084,-0.021,-0.112,-0.036,-0.023,0.028,0.024,-0.026
STAT5A (UniProt P42229),-0.225,-0.633 (active),0.121,0.072,-0.072,0.041,0.074,0.056,-0.005,-0.109,-0.093,-0.14,-0.151,0.088,-0.001,-0.273,0.006,0.054,0.088,-0.059
SQSTM1 (UniProt Q13501),-0.09,-0.204,0.021,-0.056,0.041,-0.112,0.042,0.012,0.043,-0.022,-0.038,-0.073,-0.149,-0.022,-0.024,-0.074,-0.021,-0.048,0.012,0.051
TIAL1 isoform 2 (UniProt Q01085),0.042,-0.042,0.006,0.001,0.01,0.026,-0.056,-0.019,-0.063,-0.03,0.015,0.025,0.036,-0.052,-0.019,0.077,0.066,-0.042,-0.034,-0.014
STAT3 (UniProt P40763),-0.336 (active),-0.767 (active),0.056,0.002,-0.052,-0.059,0.052,0.063,-0.047,-0.275 (active),0.025,-0.144,-0.112,0.05,0.029,-0.124,-0.062,-0.017,0.077,-0.012
SPG11 (UniProt Q96JI7),0.155,-0.294,0.017,-0.085,0.019,0.141,-0.216,-0.045,0.367,-1.24 (active),-0.281,0.055,0.28,0.012,-0.156,0.151,0.046,0.119,-0.094,0.069
